Only some compounds are listed: those with a hit (about 9.6% of all), similar ones and a draw of the others.
Autophagy mod: autophagy modulators in MEF cells, primary screen, imaging, high-content, MEF GFP-LC3; MEF GFP-LC3 puncta imaging; test concentration mostly 10 µM; calls only at 10 µM (by protocol); 0.98% of 190,000 active; AID 463193, 2010;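 active means percentage of spot-positive cells more than 3 SD above its plate mean, without a fluorescence outlier flag or 80% toxicity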;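 further: spot-positive cell cutoff set from DMSO-treated cells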
Ins promoter up: insulin promoter activators in MIN6 cells, imaging, high-content screening, mouse beta cells; z-score at 5 µM; AID 1625, 2009; MIN6 insulin promoter-GFP reporter; stronger effect = higher value; 0.3% of 190,000 active;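 active means z-score above 3 at 5 µM with at least 500 cells counted in the well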
Insulin prom inh: inhibitors of insulin promoter-driven GFP, primary screen, imaging, TRM-6 cells (human fetal islet line), eGFP reporter, cell count | 0.9% of 130,000 active | reporter expression induced with tamoxifen | inhibition, % at 2 µM;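 active means inhibition above the mean plus 3 SD, with well images judged a real hit on visual review, cut at about 60% in these data, passing the limit was not always enough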
HCT116 bCat-KO: primary screen for growth suppressors in beta-catenin knockout HCT116 cells (colon tumor, human); 1.5% of 140,000 active; AID 818, 2007; HCT116 beta-catenin knockout viability, CellTiter-Glo, 60 h; stronger effect = lower value; viability, % at 10 µM;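 active means viability at or under a set limit, the compound median less 4 SD, cut at about 6% in these data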;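 further: 0% = Hyamine 1622 control at 20 µM and 100% = untreated cell control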
HCT116 PTEN-null: growth suppression of PTEN-null HCT116, primary screen, cell-based, CellTiter-Glo; 1.2% of 140,000 active; HCT116 PTEN-null viability, 60 h; stronger effect = lower value; AID 827, 2007; viability, % at 10 µM;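 active means viability at or below a set limit, 4 SD under the median of all tested compounds, cut at about 3.7% in these data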;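 further: PTEN knockout HCT116 line with beta catenin targeted HCT116 as companion control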
L major viab: Leishmania major promastigote growth inhibition, primary screen | Leishmania major promastigotes, resazurin fluorescence viability | 9% of 200,000 active | inhibition, % at 10 µM | AID 1063, 2008; in the data active means inhibition above about 50%;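 further: promastigotes grown with compound for 44 hours at 28 °C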
The depositor's hits bear a star.

What do the screens show for `O=C(O)CCN1CC2([N+](=O)[O-])CC=C(OCCO)C([N+](=O)[O-])(C1)C2` (configuration not stated)?
Autophagy mod: inactive; Insulin prom inh: 35; L major viab: -2

How did COc1ccc(NS(=O)(=O)c2ccc(N3CCOCC3)c(NC(=O)c3ccccc3Cl)c2)cc1 do in these assays?
Autophagy mod: inactive; Ins promoter up: -0.03; Insulin prom inh: -69; HCT116 bCat-KO: 76; HCT116 PTEN-null: 65; L major viab: 97*

How did CN(C(=S)NC(=O)/C=C/c1ccc(F)cc1)C1CCCCC1 do in these assays?
Autophagy mod: inactive; Ins promoter up: 0.15; Insulin prom inh: 14; HCT116 bCat-KO: 95; HCT116 PTEN-null: 98; L major viab: -4

How did CCN(CC)S(=O)(=O)c1cc([N+](=O)[O-])ccc1NNC(=O)Nc1ccccc1OC do in these assays?
Autophagy mod: inactive; Insulin prom inh: -43; HCT116 bCat-KO: 81; HCT116 PTEN-null: 80; L major viab: 80*

How did COc1ccccc1N(CC(O)CN(c1ccccc1)S(C)(=O)=O)S(=O)(=O)c1ccccc1 (configuration not stated) do in these assays?
Autophagy mod: inactive; Ins promoter up: -0.11; Insulin prom inh: -3; HCT116 bCat-KO: 94; HCT116 PTEN-null: 101; L major viab: -2

How did FC(F)(F)c1cc(-c2ccccc2)nc(N2CCCCC2)n1 do in these assays?
Autophagy mod: inactive; Ins promoter up: -0.55; Insulin prom inh: -79; HCT116 bCat-KO: 80; HCT116 PTEN-null: 82; L major viab: -5

Results for O=C(CCCN1Cc2ccccc2C1)c1ccc(F)cc1 ?
Autophagy mod: inactive; Ins promoter up: 0.04; HCT116 bCat-KO: 95; HCT116 PTEN-null: 87; L major viab: 93*

Results for CN(C(=O)CCN1C(=O)C(C)(C)Nc2ccccc21)c1ccccc1 ?
Autophagy mod: inactive; Ins promoter up: 0.62; Insulin prom inh: -306; HCT116 bCat-KO: 99; HCT116 PTEN-null: 82; L major viab: 0

Results for COc1cccc(C2CC(c3cccs3)=NN2C(=S)Nc2ccccc2)c1OC (configuration not stated) ?
Autophagy mod: inactive; Ins promoter up: -1.8; Insulin prom inh: 46; HCT116 bCat-KO: 73; HCT116 PTEN-null: 78; L major viab: 65*

Results for CC(=O)Nc1nc2ccccc2n1CCN1CCOCC1 ?
Autophagy mod: inactive; Ins promoter up: 0.11; Insulin prom inh: -3; HCT116 bCat-KO: 94; HCT116 PTEN-null: 105; L major viab: -10

How did CC(C)CNC(=S)NC1CC2CCCC(C1)N2C1CCCCC1 (configuration not stated) do in these assays?
Autophagy mod: inactive; Ins promoter up: 0.55; Insulin prom inh: -27; L major viab: 52*

What do the screens show for `CCOC(=O)c1ccc(CNCc2ccccc2)cc1`?
Autophagy mod: inactive; Ins promoter up: 0.23; Insulin prom inh: -5; HCT116 bCat-KO: 96; HCT116 PTEN-null: 106; L major viab: 100*

Results for COc1ccc(/C=C2/C(=O)N(Cc3ccccc3)N=C2C)cc1 ?
Autophagy mod: inactive; Ins promoter up: 0.1; Insulin prom inh: -10; HCT116 bCat-KO: 93; HCT116 PTEN-null: 87; L major viab: 0

Results for COc1ccc(N(CC(=O)Nc2ccccc2C(=O)NCCc2ccccc2)S(C)(=O)=O)cc1OC ?
Autophagy mod: inactive; Ins promoter up: -0.15; Insulin prom inh: 0; HCT116 bCat-KO: 81; HCT116 PTEN-null: 78; L major viab: 90*

Results for C/C(N)=C(/C#N)C(=O)COC(=O)c1cc(S(=O)(=O)N2CCCCC2)ccc1C ?
Autophagy mod: inactive; Ins promoter up: -0.21; Insulin prom inh: 28; HCT116 bCat-KO: 93; HCT116 PTEN-null: 84; L major viab: 71*

How did O=C(NC1CCCCC1)C(c1ccncc1)N(CC1CCCO1)C(=O)C(F)(F)F (configuration not stated) do in these assays?
Autophagy mod: inactive; Ins promoter up: 0.79; Insulin prom inh: 90*; HCT116 bCat-KO: 96; HCT116 PTEN-null: 108; L major viab: 0

Results for O=C(NCCSc1ccccc1)c1ccccc1 ?
Autophagy mod: inactive; Ins promoter up: -0.08; Insulin prom inh: -12; HCT116 bCat-KO: 102; HCT116 PTEN-null: 94; L major viab: 0

Results for CCOc1ccccc1CN1CCN(S(C)(=O)=O)CC1 ?
Autophagy mod: inactive; Ins promoter up: 0.37; Insulin prom inh: 0; HCT116 bCat-KO: 92; HCT116 PTEN-null: 95; L major viab: 82*

What do the screens show for `CCn1c(=N)n(CC(O)c2ccco2)c2ccccc21` (configuration not stated)?
Autophagy mod: inactive; Ins promoter up: 0.83; Insulin prom inh: 62; HCT116 bCat-KO: 79; HCT116 PTEN-null: 95; L major viab: 4

What do the screens show for `Cc1cc(C(=O)NNC(=S)NC(=O)/C=C/c2ccccc2Cl)n[nH]1`?
Autophagy mod: inactive; Ins promoter up: 0.2; Insulin prom inh: -21; HCT116 bCat-KO: 76; HCT116 PTEN-null: 70; L major viab: 78*

How did O=c1c(Cl)cc(Cl)nn1-c1ccccc1 do in these assays?
Autophagy mod: inactive; Ins promoter up: -0.37; HCT116 bCat-KO: 4.1*; HCT116 PTEN-null: 2.7*; L major viab: 71*

What do the screens show for `COc1ccc(NC(=O)CCN2CCN(S(=O)(=O)c3cc(Cl)ccc3OC)CC2)cc1`?
Autophagy mod: inactive; Ins promoter up: -0.71; Insulin prom inh: 8; HCT116 bCat-KO: 100; HCT116 PTEN-null: 104; L major viab: 82*

Results for CCC(C)(C)n1nnnc1C(c1cccc(C#N)c1)N1CCN(c2cccc(C)c2C)CC1 (configuration not stated) ?
Autophagy mod: inactive; Ins promoter up: -3.1; Insulin prom inh: 0; HCT116 bCat-KO: 67; HCT116 PTEN-null: 62; L major viab: 76*

How did CC1(C)NC(=O)N(CCSc2ccc(Cl)cc2)C1=O do in these assays?
Autophagy mod: inactive; Ins promoter up: 1.1; Insulin prom inh: -31; HCT116 bCat-KO: 92; HCT116 PTEN-null: 92; L major viab: -4

Results for COc1ccc(CNC(=O)CN=C2NC(=O)C(c3ccccc3)(c3ccccc3)N2)cc1 ?
Autophagy mod: inactive; Ins promoter up: 0.2; HCT116 bCat-KO: 69; HCT116 PTEN-null: 76; L major viab: -7

What do the screens show for `CCOC(=O)C1=C(C)NC(SCC(=O)Nc2cc(C)on2)=C(C#N)C1c1cccs1` (configuration not stated)?
Autophagy mod: inactive; Ins promoter up: -2.9; Insulin prom inh: -50; HCT116 bCat-KO: 62; HCT116 PTEN-null: 64; L major viab: 60*

What do the screens show for `C=C(C)c1cccc(C(C)(C)NC(=O)N2CCC(C)CC2)c1`?
Autophagy mod: inactive; Ins promoter up: 0.44; Insulin prom inh: -29; HCT116 bCat-KO: 95; HCT116 PTEN-null: 98; L major viab: 11

Results for CC(Oc1ccc(Cl)cc1Cl)C(=O)Nc1ccc(OCC(=O)O)cc1 (configuration not stated) ?
Autophagy mod: inactive; Ins promoter up: 0.27; L major viab: -2

What do the screens show for `C#CCOC(=O)c1ccccc1C(=O)O`?
Autophagy mod: inactive; Insulin prom inh: -281; HCT116 bCat-KO: 77; HCT116 PTEN-null: 98; L major viab: -7

What do the screens show for `CCCc1cc(=O)n2[nH]c(-c3ccccc3)cc2n1`?
Autophagy mod: inactive; Ins promoter up: 0.6; Insulin prom inh: 41; HCT116 bCat-KO: 98; HCT116 PTEN-null: 107; L major viab: 3

High-throughput results as filed in PubChem BioAssay.
